Laboratory results from PubChem BioAssay (NCATS).
Inconclusive results are not listed. Where a call stands in place of a potency, no number is given. Unmarked numbers belong to inactive results. Activity calls are given as the source filed them. The call rests on the fitted dose curve; in most records, active means well fitted curve in the direction sought with a large enough effect; inconclusive means small, poorly fitted or top-dose-only effect, or another doubt; inactive means no such curve, though single readings can be large; an effect the other way counts as inactive or inconclusive.

What was measured:
[1] = P-glycoprotein substrates identified in KB-3-1 adenocarcinoma cell line, qHTS therapeutic library screen (AID 1346986); further: nearly all actives have a fitted effect of over 60% in size;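 further: potency is for cytotoxicity meaning loss of cell viability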
Procedure, shortened: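 Cells seeded 500/well in DMEM/10% FCS; compounds pinned in dose-response; 72 h incubation; CellTiter-Glo added, 5 min, luminescence. KB-8-5-11 run ±tariquidar to test reversal of P-gp resistance.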

[2] = P-glycoprotein substrates identified in KB-8-5-11 adenocarcinoma cell line, qHTS therapeutic library screen (AID 1346987); further: nearly all actives have a fitted effect of over 65% in size
Procedure, shortened: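 Steps: plate 500 KB-8-5-11 cells/well in DMEM + 10% FCS (colchicine removed); pin compounds in dose-response; incubate 72 h, 37 degree C, 5% CO2; add CellTiter-Glo, 5 min; read luminescence.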
Potency means the concentration at half of the fitted maximal effect.

| Compound | Potency [1] | Potency [2] | outcome [1] | outcome [2] |
| --- | --- | --- | --- | --- |
| CC1=CC(=O)CC(C)(C)[C@H]1/C=C/C(CO)O[C@@H]1O[C@H](CO)[C@@H](O)[C@H](O)[C@H]1O (some centres not stated) | inactive | inactive | – | – |
| CC1(C)C2CC(OC3OC(COC4OCC(O)(CO)C4O)C(O)C(O)C3O)C1(C)CC2O (configuration not stated) | inactive | inactive | – | – |
| CC1=CCC(C(C)(C)O[C@@H]2O[C@H](CO[C@@H]3O[C@@H](C)[C@H](O)[C@@H](O)[C@H]3O)[C@@H](O)[C@H](O)[C@H]2O)CC1 (some centres not stated) | inactive | inactive | – | – |
| Cc1ccc(-c2ccc3c(ccc4sc5c(c43)NC[C@@H](C)NC5=O)n2)cn1 | inactive | inactive | – | – |
| CC(C)S(=O)(=O)N[C@H]1CCOC[C@@H]1c1ccc(-c2ccc(C#N)s2)cc1 | inactive | inactive | – | – |
| CC1(C)CC[C@@]2(C(=O)O[C@@H]3O[C@H](CO)[C@@H](O)[C@H](O)[C@H]3O)C(C1)C1=CCC3[C@@]4(C)CC[C@@H](O[C@@H]5O[C@H](C(=O)O)[C@@H](O[C@@H]6OC[C@@H](O)[C@H](O)[C@H]6O)[C@H](O[C@@H]6OC[C@](O)(CO)[C@H]6O)[C@H]5O)C(C)(C)C4CC[C@@]3(C)[C@]1(C)C[C@H]2O (some centres not stated) | – | – | inactive [at 9.29 µM] | inactive [at 9.29 µM] |
| CCC(O)C(C)C1CCC(C(C)C(=O)O)O1 (configuration not stated) | inactive | inactive | – | – |
| O=C(NCC(O)CO)c1ccncc1Nc1ccc(I)cc1F (configuration not stated) | inactive | inactive | – | – |
| CC(C)(O)/C=C/CC(C)(O)C1C(O)CC2(C)C3CCC4C(C)(C)C(=O)CCC4(C)C3CCC12C (configuration not stated) | inactive | inactive | – | – |
| CC(C)(C)C(=O)CN1C(=O)[C@H](NC(=O)Nc2cccc(C(=O)O)c2)CN(C2CCCCC2)c2ccccc21 | inactive | inactive | – | – |
| C=C1CC2C(C)(CCC(=O)O)C(C(C)(C)O)CCC2(C)C2C(=O)OC(C)(C(=O)OC)C(=O)C12C (configuration not stated) | inactive | inactive | – | – |
| C/C1=C\CC[C@H](C)CCO[C@@H]2O[C@H](CO[C@@H]3OC[C@](O)(COC1=O)[C@H]3O)[C@@H](O)[C@H](O)[C@H]2O | inactive | inactive | – | – |
| Nc1ncnc2c1ncn2CCNCCCCCO | inactive | inactive | – | – |
| CC1(c2nc3c(C(N)=O)cccc3[nH]2)CCCN1 (configuration not stated) | inactive | inactive | – | – |
| C/C(=C\CCC(C)CCO)C(=O)OC1(C)CCC2C(C(=O)O)=COC(OC3OC(CO)C(O)C(O)C3O)C21 (configuration not stated) | inactive | inactive | – | – |
| CC1(C)CC[C@]2(C(=O)O[C@@H]3O[C@H](CO)[C@@H](O)[C@H](O)[C@H]3O)CC[C@]3(C)C(=CCC4[C@@]5(C)C[C@@H](O)[C@H](O)C(C)(C)C5CC[C@]43C)C2[C@@H]1O (some centres not stated) | inactive | inactive | – | – |

| Compound | Potency [1] | Potency [2] | outcome [1] | outcome [2] |
| --- | --- | --- | --- | --- |
| CC1(C)CC[C@]2(C(=O)O[C@@H]3O[C@H](CO)[C@@H](O)[C@H](O)[C@H]3O)CC[C@]3(C)C(=CCC4[C@@]5(C)C[C@@H](O)[C@H](O)[C@](C)(C=O)C5CC[C@]43C)[C@@H]2[C@@H]1O (some centres not stated) | inactive | inactive | – | – |
| NC(=O)c1csc(C2OC(CO)C(O)C2O)n1 (configuration not stated) | inactive | inactive | – | – |
| O=C(O)[C@@H]1C[C@H]2C[C@@H](CCc3nn[nH]n3)CC[C@H]2CN1 | inactive | inactive | – | – |
| C[C@@H]1O[C@@H](O[C@H]2[C@H](O[C@H]3[C@H](O[C@H]4CC[C@@]5(C)C(CC[C@]6(C)C5CC=C5[C@@H]7CC(C)(C)CC[C@]7(C(=O)O[C@@H]7O[C@H](CO)[C@@H](O[C@@H]8O[C@@H](C)[C@H](O)[C@@H](O)[C@H]8O)[C@H](O)[C@H]7O)CC[C@]56C)C4(C)C)OC[C@H](O)[C@@H]3O)O[C@H](CO)[C@@H](O)[C@@H]2O)[C@H](O)[C@H](O)[C@H]1O (some centres not stated) | – | – | inactive [at 9.29 µM] | inactive [at 9.29 µM] |
| CCc1c(-c2ccccc2)c(-c2ccccc2)nn1-c1ccccc1-c1cccc(OCC(=O)O)c1 | inactive | inactive | – | – |
| CCOC(=O)C(CCc1ccccc1)NC1CSC(c2cccs2)CN(CC(=O)O)C1=O (configuration not stated) | inactive | inactive | – | – |
| CC1CCC2C(C)(C)[C@@H](O)CC[C@]2(C)C12Cc1c(O)cc3c(c1O2)CN(C(CCC(=O)O)C(=O)O)C3=O (some centres not stated) | inactive | inactive | – | – |
| COc1c2c(c(C)c3c1C(=O)OC3)O[C@@]1(C)CCC3(C(C)(C)O)OC(=O)CC[C@]3(C)[C@H]1C2 (some centres not stated) | inactive | inactive | – | – |
| COc1ccc(CN2C(=O)C(=O)c3cc(S(=O)(=O)N4CCC[C@H]4COc4cccnc4)ccc32)cc1 | inactive | inactive | – | – |
| C=C(C(=O)O)[C@H]1C[C@]2(C)[C@@H](O)CC[C@]23O[C@H]1C[C@@H]3C | inactive | inactive | – | – |
| COc1ccc(C2(O)c3ccccc3NC(=O)C2O)cc1 (configuration not stated) | inactive | inactive | – | – |
| CC(=O)O[C@H]1[C@@H](O)[C@H](O[C@H]2[C@@H]3C=CO[C@@H](O[C@H]4O[C@@H](CO)[C@H](O)[C@@H](O)[C@@H]4O)[C@@H]3[C@@]3(CO)O[C@@H]23)O[C@@H](C)[C@@H]1OC(=O)/C=C/c1ccccc1 | inactive | inactive | – | – |
| CC(C(O)/C=C/C(C)(C)O)C1CCC2(C)C3C(=O)C=C4C(CCC(O)C4(C)C)C3(C)CCC12C (configuration not stated) | inactive | inactive | – | – |
| CCn1c(=O)c(-c2ccn[nH]2)cc2c(C)nc(N)nc21 | 3.66 µM (active) | 2.91 µM (active) | – | – |
| CCOC(=O)C(CCc1ccccc1)NC(C)C(=O)N1C(=O)N(C)CC1C(=O)O (configuration not stated) | inactive | inactive | – | – |
